Measurements from PubChem BioAssay AID1159580 (chemical genetic matrix, 2015).
Several values for one entry are separate records, joined by “and”; a condition that tells them apart may be missing. Equal values may be shown once. Screen size: about 5,500 compounds; about 2,000 (36%) were called active. Roughly 18% stayed inconclusive and do not appear here. Cut-off read from the data, not from the text of the source: active = normalized growth mostly below about 0.91 (no sharp cut-off); inconclusive = no clear call, values can overlap the other calls; inactive = mostly above about 0.92. Some of the results follow.

Test: chemical genetic growth profiling, strain panel (AID 1159580);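 note: tested at 20 µM; growth read once vehicle control cultures reached saturation at 30 °C; 1 = growth at the plate median or of vehicle wells; lower values mean less growth of the strain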
Conditions: growth OD

Measured: normalized growth

CCCCNc1cc(C(=O)O)cc(S(N)(=O)=O)c1Oc1ccccc1
inactive: S. cerevisiae deletion strains, locus YKL009W, strain mrt4, active compounds read low 0.979 | S. cerevisiae deletion strains, locus YKL068W, active compounds read low 0.986 | S. cerevisiae deletion strains, locus YKL085W, strain MDH1 (second series), active compounds read low 0.989 | S. cerevisiae deletion strains, locus YKL085W, strain MDH1, active compounds read low 0.989 | S. cerevisiae deletion strains, locus YKL160W, strain elf1, active compounds read low 0.995 | S. cerevisiae deletion strains, locus YKL190W, strain CNB1, active compounds read low 0.994 | S. cerevisiae deletion strains, locus YKR001C, strain vps1, active compounds read low 0.983 | S. cerevisiae deletion strains, locus YKR026C, strain gcn3, active compounds read low 1.01 | S. cerevisiae deletion strains, locus YKR091W, strain srl3, active compounds read low 1 | S. cerevisiae deletion strains, locus YLL001W, strain dnm1, active compounds read low 1 | S. cerevisiae deletion strains, locus YLL026W, active compounds read low 0.992 | S. cerevisiae deletion strains, locus YLL041C, strain sdh2, active compounds read low 0.991 | S. cerevisiae deletion strains, locus YLR027C, strain aat2, active compounds read low 1.01 | S. cerevisiae deletion strains, locus YLR039C, strain RIC1, active compounds read low 1.01 | S. cerevisiae deletion strains, locus YLR058C, strain SHM2, active compounds read low 0.988 | S. cerevisiae deletion strains, locus YLR102C, strain apc9, active compounds read low 0.984 | S. cerevisiae deletion strains, locus YLR113W, strain HOG1, active compounds read low 1.04 | S. cerevisiae deletion strains, locus YLR221C, strain rsa3, active compounds read low 1 | S. cerevisiae deletion strains, locus YLR258W, strain gsy2, active compounds read low 0.995 | S. cerevisiae deletion strains, locus YLR262C, strain YPT6 (second series), active compounds read low 1.02 | S. cerevisiae deletion strains, locus YLR262C, strain YPT6, active compounds read low 1.02 | S. cerevisiae deletion strains, locus YLR268W, strain sec22, active compounds read low 0.965 | S. cerevisiae deletion strains, locus YLR320W, strain mms22, active compounds read low 0.976 | S. cerevisiae deletion strains, locus YLR330W, strain CHS5, active compounds read low 0.995 | S. cerevisiae deletion strains, locus YLR342W, strain FKS1 (second series), active compounds read low 0.975 | S. cerevisiae deletion strains, locus YLR342W, strain FKS1, active compounds read low 0.976 | S. cerevisiae deletion strains, locus YLR357W, strain rsc2, active compounds read low 0.977 | S. cerevisiae deletion strains, locus YLR370C, strain arc18, active compounds read low 1.01 | S. cerevisiae deletion strains, locus YLR371W, strain rom2, active compounds read low 0.984 | S. cerevisiae deletion strains, locus YLR384C, strain iki3, active compounds read low 1.02 | S. cerevisiae deletion strains, locus YLR418C, strain cdc73, active compounds read low 0.959 | S. cerevisiae deletion strains, locus YML016C, strain PPZ1, active compounds read low 0.991 | S. cerevisiae deletion strains, locus YML032C, strain rad52, active compounds read low 0.99 | S. cerevisiae deletion strains, locus YML120C, strain ndi1, active compounds read low 0.994 | S. cerevisiae deletion strains, locus YML124C, strain tub3, active compounds read low 0.974 | S. cerevisiae deletion strains, locus YMR058W, strain fet3, active compounds read low 1.06 | S. cerevisiae deletion strains, locus YMR078C, strain ctf18, active compounds read low 0.978 | S. cerevisiae deletion strains, locus YMR125W, strain sto1, active compounds read low 1.01 | S. cerevisiae deletion strains, locus YMR129W, active compounds read low 1.02 | S. cerevisiae deletion strains, locus YMR205C, strain PFK2, active compounds read low 0.989 | S. cerevisiae deletion strains, locus YMR223W, strain ubp8, active compounds read low 0.972 | S. cerevisiae deletion strains, locus YMR231W, strain pep5, active compounds read low 1.01 | S. cerevisiae deletion strains, locus YMR263W, strain SAP30, active compounds read low 0.997 | S. cerevisiae deletion strains, locus YMR307W, strain GAS1, active compounds read low 0.957 | S. cerevisiae deletion strains, locus YNL067W, strain RPL9B, active compounds read low 1.02 | S. cerevisiae deletion strains, locus YNL071W, strain lat1, active compounds read low 1.02 | S. cerevisiae deletion strains, locus YNL128W, strain TEP1, active compounds read low 0.981 | S. cerevisiae deletion strains, locus YNL153C, strain GIM3, active compounds read low 1.05 and 1.02 | S. cerevisiae deletion strains, locus YNL175C, strain NOP13, active compounds read low 1 | S. cerevisiae deletion strains, locus YNL183C, strain NPR1, active compounds read low 0.967 | S. cerevisiae deletion strains, locus YNL197C, strain WHI3, active compounds read low 1.04 | S. cerevisiae deletion strains, locus YNL209W, strain ssb2, active compounds read low 1.01 | S. cerevisiae deletion strains, locus YNL224C, strain SQS1, active compounds read low 0.999 | S. cerevisiae deletion strains, locus YNL233W, strain BNI4, active compounds read low 1.01 | S. cerevisiae deletion strains, locus YNL248C, strain rpa49, active compounds read low 0.987 | S. cerevisiae deletion strains, locus YNL250W, strain rad50, active compounds read low 0.946 | S. cerevisiae deletion strains, locus YNL271C, strain bni1, active compounds read low 0.967 | S. cerevisiae deletion strains, locus YNL298W, strain CLA4, active compounds read low 0.969 | S. cerevisiae deletion strains, locus YNL307C, strain MCK1, active compounds read low 0.975 | S. cerevisiae deletion strains, locus YNL322C, strain KRE1 (second series), active compounds read low 0.982 | S. cerevisiae deletion strains, locus YNR049C, strain mso1, active compounds read low 1 | S. cerevisiae deletion strains, locus YNR052C, strain pop2, active compounds read low 0.977 | S. cerevisiae deletion strains, locus YOL006C, strain TOP1, active compounds read low 1 | S. cerevisiae deletion strains, locus YOL012C, strain htz1 0.812 | S. cerevisiae deletion strains, locus YOL147C, strain pex11, active compounds read low 0.977 | S. cerevisiae deletion strains, locus YOR001W, strain rrp6, active compounds read low 1.01 | S. cerevisiae deletion strains, locus YOR061W, strain CKA2, active compounds read low 0.99 | S. cerevisiae deletion strains, locus YOR069W, strain VPS5, active compounds read low 0.986 | S. cerevisiae deletion strains, locus YOR070C, strain gyp1, active compounds read low 0.998 | S. cerevisiae deletion strains, locus YOR080W, strain dia2, active compounds read low 1.01 | S. cerevisiae deletion strains, locus YOR083W, strain WHI5 (second series), active compounds read low 1.03 | S. cerevisiae deletion strains, locus YOR083W, strain WHI5, active compounds read low 0.951 | S. cerevisiae deletion strains, locus YOR106W, strain vam3, active compounds read low 1.03 | S. cerevisiae deletion strains, locus YOR136W, strain idh2, active compounds read low 0.992 | S. cerevisiae deletion strains, locus YOR144C, strain elg1, active compounds read low 0.982 | S. cerevisiae deletion strains, locus YOR184W, strain ser1, active compounds read low 0.973 | S. cerevisiae deletion strains, locus YOR231W, strain MKK1, active compounds read low 1.07 | S. cerevisiae deletion strains, locus YOR265W, strain rbl2, active compounds read low 1 | S. cerevisiae deletion strains, locus YOR270C, strain vph1, active compounds read low 1.05 | S. cerevisiae deletion strains, locus YOR290C, strain snf2, active compounds read low 1 | S. cerevisiae deletion strains, locus YOR316C, strain cot1, active compounds read low 0.986 | S. cerevisiae deletion strains, locus YPL051W, strain arl3, active compounds read low 0.997 | S. cerevisiae deletion strains, locus YPL055C, strain LGE1, active compounds read low 1.01 | S. cerevisiae deletion strains, locus YPL078C, strain atp4, active compounds read low 1 | S. cerevisiae deletion strains, locus YPL106C, strain sse1, active compounds read low 0.962 | S. cerevisiae deletion strains, locus YPL240C, strain hsp82, active compounds read low 1 | S. cerevisiae deletion strains, locus YPL241C, strain CIN2, active compounds read low 0.985 | S. cerevisiae deletion strains, locus YPL256C, strain CLN2, active compounds read low 1.06 | S. cerevisiae deletion strains, locus YPR119W, strain clb2, active compounds read low 0.983 | S. cerevisiae deletion strains, locus YPR141C, strain kar3, active compounds read low 0.967 | S. cerevisiae deletion strains, locus YPR163C, strain tif3, active compounds read low 0.983 | S. cerevisiae deletion strains, locus YPR167C, strain met16, active compounds read low 0.986 | S. cerevisiae deletion strains, strain wtn01, active compounds read low 0.958 | S. cerevisiae strains, strain wild type, active compounds read low 0.999
